This is a sample that favours compounds with a hit; in the whole collection about 1.2% have one here.
RGS16-Gao HTS: RGS16-Galphao interaction regulator (human) | bead-based flow cytometry RGS16-Galphao binding, fluorescence; actives lie on both sides | AID 1441 | binding response (% of control), % at 10 µM | 0.38% of 220,000 active | O15492+P09471;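 also: Galphao activated by GDP with aluminum fluoride before binding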
Target sequence (O15492 whole entry, looked up): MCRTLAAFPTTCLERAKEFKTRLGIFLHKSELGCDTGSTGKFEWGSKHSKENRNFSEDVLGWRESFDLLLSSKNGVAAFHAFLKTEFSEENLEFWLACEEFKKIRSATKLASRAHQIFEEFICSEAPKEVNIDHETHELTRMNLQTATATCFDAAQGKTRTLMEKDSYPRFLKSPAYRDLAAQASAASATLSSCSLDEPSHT
Target sequence (P09471 whole entry, looked up): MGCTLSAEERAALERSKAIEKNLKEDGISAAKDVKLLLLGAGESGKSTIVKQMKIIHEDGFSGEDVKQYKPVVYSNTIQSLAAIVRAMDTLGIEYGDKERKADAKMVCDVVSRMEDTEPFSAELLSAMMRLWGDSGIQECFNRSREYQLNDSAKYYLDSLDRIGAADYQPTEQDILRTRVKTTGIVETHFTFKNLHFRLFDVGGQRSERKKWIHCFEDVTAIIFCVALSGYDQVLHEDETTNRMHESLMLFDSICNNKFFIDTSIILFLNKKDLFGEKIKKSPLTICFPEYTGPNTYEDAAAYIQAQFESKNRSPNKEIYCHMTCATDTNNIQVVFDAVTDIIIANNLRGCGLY
RGS7-Gao reg: human RGS7-Galphao interaction regulation; P09471; Multiplexed bead flow cytometry, RGS7-Galphao binding; actives lie on both sides; binding response (% of control), % at 10 µM; 0.35% of 220,000 active; in the data active = binding response below about 49% or above about 150%; inconclusive = no clear call, values can overlap the other calls; inactive = in between;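 also: fluorescent Galphao held in activated GDP-AlF4 state binding bead-coupled RGS7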
Target sequence (P09471 whole entry, looked up): as above
Avidin bead fluor: compound fluoresces at 488/530 nm on avidin beads; fluorescence (KMESF) at 10 µM; 0.38% of 220,000 active; compound fluorescence 488/530 nm, flow cytometry; hits give high values; in the data active = fluorescence above about 47
GSH bead fluor: GSH bead compound fluorescence profile | GSH beads flow cytometry, compound fluorescence 488/530 nm; hits give high values | fluorescence (KMESF) at 10 µM | AID 1776 | 0.25% of 190,000 active; in the data active = fluorescence above about 89;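 also: glutathione beads carrying GST-tagged Bcl family fusion proteins plus one bare bead set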
RGS4-Gao reg: human RGS4-Galphao interaction regulation. P09471. 0.33% of 220,000 active. binding response (% of control), % at 10 µM. Multiplexed bead flow cytometry, RGS4-Galphao binding; actives lie on both sides; in the data active = binding response below about 49% or above about 150%; inactive = in between;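 also: fluorescent Galphao activated with aluminum fluoride binding bead-coupled RGS4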
RGS8-Gao reg: regulators of human RGS8-Galphao interaction; multiplexed bead flow cytometry, RGS8-Galphao binding; actives lie on both sides; response (percent of control binding), % at 10 µM; 0.34% of 220,000 active; AID 1423; in the data active = response below about 60% or above about 140%; inactive = in between;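 also: Galphao activated as the GDP aluminium fluoride complex binding bead-coupled RGS8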
RGS4-Gao HTS: RGS4-Galphao interaction regulator (human). shares compounds with RGS16-Gao HTS. multiplexed bead flow cytometry, RGS–Galpha-o binding. RGS4–Galpha-o binding response, % at 10 µM. 99% of 1,600 active. AID 1504;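 also: fluorescently labeled Galpha-o bound to GDP with aluminium fluoride binding biotinylated RGS beads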
Biotin-avidin: biotin-avidin bead binding disruption counter-screen. shares compounds with RGS16-Gao HTS. AID 1783. streptavidin beads, fluorescein-biotin binding, flow cytometry. 1,700 tested, under 10 active. inhibition, % at 10 µM;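 active = inhibition above 50%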;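 also: median green fluorescence of gated singlet beads compared with DMSO control wells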
RGS8-Gao confirm: confirmation of regulators of human RGS8-Galphao interaction. shares compounds with RGS16-Gao HTS. bead-based flow cytometry RGS8-Galphao binding, fluorescence; actives lie on both sides. binding response (% of control), % at 10 µM. 3% of 1,700 active. AID 1836; in the data active = binding response below about 72% or above about 130%; inactive = in between;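 also: Galphao activated as GDP AlF4 complex before binding bead RGS8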
RGS7-Gao confirm: confirmation of regulators of human RGS7-Galphao interaction; 7.8% of 1,700 active; response (percent of control binding), % at 10 µM; shares compounds with RGS16-Gao HTS; bead-based flow cytometry RGS7-Galphao binding; actives lie on both sides; AID 1837; in the data active = response below about 75% or above about 130%; inactive = in between;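 also: fluorescent Galphao activated with GDP and aluminum fluoride binding bead-coupled RGS7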
RGS16-Gao single: confirmation of regulators of human RGS16-Galphao interaction | 4% of 1,700 active | shares compounds with RGS16-Gao HTS | bead-based flow cytometry, RGS16-Galphao binding; actives lie on both sides | response (% of control binding), % at 10 µM; in the data active = response below about 74% or above about 130%; inactive = in between;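 also: Galphao activated as the GDP aluminium fluoride complex binding bead-coupled RGS16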
RGS4-Gao confirm: confirmation of regulators of human RGS4-Galphao interaction; 4% of 1,700 active; RGS4-Galphao binding, multiplexed bead flow cytometry; actives lie on both sides; shares compounds with RGS16-Gao HTS; binding response (% of control), % at 10 µM; in the data active = binding response below about 74% or above about 130%; inactive = in between
RGS19-Gao single: confirmation of regulators of human RGS19-Galphao interaction. shares compounds with RGS16-Gao HTS. bead-based flow cytometry RGS19-Galphao binding; actives lie on both sides. response (percent of control binding), % at 10 µM. 5% of 1,700 active; in the data active = response below about 50% or above about 160%; inactive = in between
Hits are given with their value; . = inactive; ? = inconclusive; / = no result shown; [ ] = remark or other dose. Unless noted, no rule for the calls is given here.

SMILES | RGS16-Gao HTS | RGS7-Gao reg | Avidin bead fluor | GSH bead fluor | RGS4-Gao reg | RGS8-Gao reg | Biotin-avidin | RGS8-Gao confirm | RGS7-Gao confirm | RGS16-Gao single | RGS4-Gao confirm | RGS19-Gao single | others
O=C(CN1CCN(c2ncccn2)CC1)N1CCCC1 | . | . | . | . | . | . | / | / | / | / | / | /
O=c1c2ccccc2sn1-c1nccs1 | . | . | . | . | . | . | / | / | / | / | / | /
CCSC1=C(C#N)C2(CCCCC2)C(C#N)C(=O)N1 (stereo unspecified) | . | . | . | . | . | . | / | / | / | / | / | /
Cc1ccc(C(=O)Nc2nc(COc3ccccc3)cs2)s1 | / | / | / | . | / | / | . | . | . | . | . | .
Cc1c(/C=N/NC(=O)c2cccnc2)c2ccccc2n1Cc1ccccc1 | . | 154.2[activator] | . | . | . | . | . | . | . | . | . | . | RGS4-Gao HTS=120.2
COC(=O)c1c(C)oc(C)c1S(=O)(=O)N1CCCC1 | . | ? | . | / | . | . | / | / | / | / | / | /
Cc1ccc2nc(C)c3c(c2c1)COC3 | . | -40 | . | . | -73 | 17 | . | . | . | . | . | .
O=C(O)CC1(CC(=O)NCc2cc(F)cc3c2OCOC3)CCCCC1 | . | ? | . | / | 157[activator] | . | . | . | . | . | . | .
CCN(CC)C(=O)CN1CCN(c2ncccn2)CC1 | . | . | . | . | . | 142.0[activator] | . | . | . | . | . | . | RGS4-Gao HTS=120.2
CC(C)(C)OC(=O)N[C@@H](Cc1ccccc1)c1nnc(S(=O)(=O)Cc2ccccc2)o1 | . | . | . | . | . | . | / | / | / | / | / | /
O=C(CCSc1nnc2ccc3ccccc3n12)Nc1ccc(F)cc1 | / | / | / | . | / | / | . | . | . | . | . | .
CN1CCN(C(=O)c2cn(-c3ccccc3)nc2-c2cccnc2)CC1 | . | . | / | . | 152[activator] | / | . | . | . | . | . | .
CC(C)(C)C(=O)NC(=S)NNC(=O)c1ccc(Cl)cc1Cl | . | . | . | . | . | . | / | / | / | / | / | /
Nc1ccc2oc3ccc(N)cc3c(=O)c2c1 | . | -13 | . | . | 5.6 | 44 | . | . | . | . | . | .
Cc1cccc(NCc2cc(Cl)cc(Cl)c2O)n1 | 323[activator] | 278[activator] | 175 | . | 274[activator] | . | . | . | . | . | . | .
CCOc1ccc(CCNC(=O)CN2C(=O)NC(CCSC)C2=O)cc1OCC (stereo unspecified) | . | ? | . | . | . | . | / | / | / | / | / | /
CCOC(=O)c1cccc(NC(=O)CSc2nc3ccccc3c(=O)n2CCOC)c1 | . | 13.2 | . | . | 22.7 | 9.5 | . | . | . | . | . | .
COc1cc(/C=N/NC(=O)Cn2ccc(C(F)(F)F)n2)cc(OC)c1OC | 14 | 23 | . | . | 31 | 20 | . | . | . | . | . | .
CCOC(=O)C1CCCN(c2c(N3CCN(c4cccc(Cl)c4)CC3)c(=O)c2=O)C1 (stereo unspecified) | 16 | 18 | . | . | 29 | 30 | . | . | . | . | . | .
Cc1ccc(C(C)NC(=O)C2CCCO2)cc1C (stereo unspecified) | / | / | / | . | / | / | . | . | . | . | . | .
CNC(=O)/C(C#N)=C/c1cc(C)n(-c2ccc(N3CCOCC3)cc2)c1C | 216[activator] | ? | 114 | / | 254[activator] | . | . | . | . | . | . | .
O=C(CSc1nnnn1C1CCCCC1)Nc1ccc(F)cc1 | . | . | . | . | . | . | / | / | / | / | / | /
CCc1cccc(N(C(=O)c2csnn2)C(C(=O)NC(C)(C)C)c2ccccn2)c1 (stereo unspecified) | . | . | . | . | . | . | / | / | / | / | / | /
CCOc1ccc(NC(=O)CC2C(=O)N(c3ccccc3)C(=O)N2Cc2ccccn2)cc1 (stereo unspecified) | . | . | . | . | . | 144[activator] | . | . | . | . | . | . | RGS4-Gao HTS=135
CC1CCN(c2nnc(N3CCC(C)CC3)c3ccccc23)CC1 | 10.6 | 11.7 | . | . | 20.0 | 17.5 | . | . | . | . | . | .
SMILES | RGS16-Gao HTS | RGS7-Gao reg | Avidin bead fluor | GSH bead fluor | RGS4-Gao reg | RGS8-Gao reg | Biotin-avidin | RGS8-Gao confirm | RGS7-Gao confirm | RGS16-Gao single | RGS4-Gao confirm | RGS19-Gao single | others
Cc1cc(C)n(-c2nc3ccccc3c(=O)n2OCC(=O)N(C)C)n1 | . | . | . | . | . | . | / | / | / | / | / | /
Cc1cc2c(cc1C)-c1nnc(-c3ccc4ccccc4n3)n1C(C)(C)C2 | . | . | . | . | . | . | / | / | / | / | / | /
CN(C)/C=C/C(=O)c1cnc(-c2ccccc2)s1 | . | . | . | . | . | . | / | / | / | / | / | /
Cc1cc(C)n2nc(C(=O)Nc3ccc(S(=O)(=O)N(C)C)cc3)nc2n1 | . | ? | . | / | . | . | / | / | / | / | / | /
O=C(NCC1CCCO1)c1cccc(S(=O)(=O)NCc2ccccc2)c1 (stereo unspecified) | . | . | . | . | . | . | / | / | / | / | / | /
COc1ccc(C(=O)NCCCOc2cccc(NC(C)=O)c2)cc1 | . | ? | . | / | . | . | / | / | / | / | / | /
CCN(CC)c1ccc(NC(=O)c2ccco2)c(C)c1 | . | . | . | . | . | . | / | / | / | / | / | /
N=c1c2ccccc2nnn1-c1cccc(C(F)(F)F)c1 | . | . | . | . | . | . | / | / | / | / | / | /
COc1cccc(/C=N/NC(=O)c2ccccc2)c1OS(=O)(=O)c1ccccc1 | 25 | . | . | . | . | . | . | . | . | . | . | . | RGS4-Gao HTS=91
CN1C(=CC=C2C=C(I)C(=O)C(I)=C2)C(C)(C)c2ccccc21 | . | ? | . | / | . | . | / | / | / | / | / | /
CC(C)(C)c1ccc(NC(=O)COC(=O)C2=COCCO2)cc1 | -183.3 | . | . | . | . | . | . | . | 59.7 | . | 73.4 | . | RGS4-Gao HTS=116.8
Cc1ccc(C)c(C(=O)COC(=O)c2cc(Cl)nc3ccccc23)c1 | . | . | . | . | . | . | / | / | / | / | / | /
Cc1ccccc1NC(=O)CN1C(=O)NC2(CCCCC2)C1=O | / | / | / | . | / | / | . | . | . | . | . | .
CCOC(=O)c1sc(NC(=O)CSc2nnc(Cc3ccccc3)o2)c(C#N)c1C | 18.7 | . | . | . | . | . | . | 69.5 | 143.4[activator] | 50.7 | . | 32.5 | RGS4-Gao HTS=101.3
CC(C)n1c(NCc2ccc(Cl)cc2)nc2ccccc21 | . | ? | . | / | . | . | / | / | / | / | / | /
O=C(CSc1nc2ccc([N+](=O)[O-])cc2s1)c1ccc2ccccc2c1 | 5.0 | ? | . | / | 3.0 | 31 | . | . | . | . | . | .
CC1=C(C(=O)OCC2CCCO2)C(c2ccsc2)C2=C(CC(C)(C)CC2=O)N1 (stereo unspecified) | . | . | . | . | . | . | / | / | / | / | / | /

From PubChem BioAssay
